According to PubChem BioAssay AID504848 (National Center for Advancing Translational Sciences (NCATS), 2011):
The whole screen tested about 2,300 compounds, of which about 1,400 (61%) were called active. Not shown: some 29% with an inconclusive outcome. So high a share suggests a set chosen from earlier hits. This is one part of the list. Unmarked numbers belong to inactive results. Calls follow the shape of the dose curve; as a rule, active = well fitted inhibition curve with a large enough effect; inconclusive = small, poorly fitted or top-dose-only effect, or effect the other way; inactive = no such curve, though single readings can be large or run the other way.

Assay: Confirmation screen for delayed death inhibitors of the malarial parasite plastid, 96 hour incubation; also: nearly all actives have a fitted effect of over 60% in size
Settings: P. falciparum luciferase growth in erythrocytes; series mostly up to 28.7 µM; activity change, negative = inhibition: at the top concentration
Outline: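 Two-generation (96 h, 37 C) exposure of P. falciparum carrying an integrated firefly luciferase reporter in erythrocytes, 0.1% parasitemia and 2% hematocrit final, Albumax-supplemented RPMI. Luminescence decrease measures growth inhibition.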
% is scaled to controls: 0 for no effect and ±100 for the full control effect; potency is read from the fitted curve at half-maximal effect.

Row | Compound | Potency | activity change, negative = inhibition [%]
1 | CCCCN1/C(=C/c2cccc[n+]2C)Sc2cc(NC(C)=O)ccc21 | 1.58 µM (active) | –
2 | C/C=C(\C)C(=O)NCCN1C2=NC[C@H](C(C)C)N2C[C@H]1Cc1ccc(O)cc1 | 5.62 µM (active) | –
3 | COc1ccc(CN2CCC(Oc3ccc(C(=O)NCc4ccccn4)cc3)CC2)c(F)c1 | 12.6 µM (active) | –
4 | O=C(NNc1ccnc2cc(Cl)ccc12)C1CCCCC1 | 0.282 µM (active) | –
5 | Cc1cc(C)nc(SCc2nnc(SCC(=O)Nc3nc(-c4ccccc4)cs3)n2C)n1 | 14.1 µM (active) | –
6 | O=C(NC1CCCN(Cc2ccc(Cl)cc2)C1)c1cnc2ccccn2c1=O (stereo unspecified) | 11.2 µM (active) | –
7 | O=C(O)CCc1ccc(-c2ccccc2)n1-c1ccc(C(=O)O)cc1 | – | 0.286
8 | O=C(O)c1ccccc1Nc1ccc([N+](=O)[O-])cc1 | – | 15.4
9 | O=C(c1ccc(Cl)cc1)C(CN1CCCC1)c1ccccc1 (stereo unspecified) | 7.08 µM (active) | –
10 | O=C(CCl)Nc1cn(-c2ccccc2)nc1-c1ccccc1 | 11.2 µM (active) | –
11 | CCCOc1cc(NCc2ccccc2)c2ncn(C(C)C)c2c1 | 2.82 µM (active) | –
12 | O=C(Nc1ccc(N2CCN(C(=O)c3ccco3)CC2)cc1)c1ccc(F)cc1 | 3.98 µM (active) | –
13 | Cc1[nH]c(C)c(C(=O)/C=C/c2ccc([N+](=O)[O-])cc2)c1C | 7.94 µM (active) | –
14 | O=C(NCCN1CCN(c2ccc([N+](=O)[O-])cc2)CC1)NCc1ccccc1 | 12.6 µM (active) | –
15 | Cn1nc([N+](=O)[O-])nc1Sc1nnc(-c2ccccc2)o1 | 11.2 µM (active) | –
16 | O=[N+]([O-])c1c(Nc2ccccc2O)cc(Cl)c2nonc12 | 3.55 µM (active) | –
17 | CCOC(=O)CSc1nnc(CNc2nc(-c3ccccc3)cs2)n1C | 10 µM (active) | –
18 | O=C(NCc1ccccn1)Nc1cc(Cl)ccc1Cl | 6.31 µM (active) | –
19 | COc1ccc(C(=O)Nc2nnc(S(=O)(=O)N3CCOCC3)s2)cc1 | 15.8 µM (active) | –
20 | CCCNC(=O)COC(=O)c1ccccc1C(=O)c1ccc(Cl)c([N+](=O)[O-])c1 | 10 µM (active) | –
21 | CC(=O)Nc1cccc(C(=O)/C=C/c2ccc(C)cc2)c1 | 15.8 µM (active) | –
22 | O=C(CCl)Nc1ccc2c(c1)OCO2 | 2.51 µM (active) | –
23 | Cc1ccccc1-n1nc2c(c1NC(=O)C1CCCC1)CS(=O)(=O)C2 | – | -10.9

Row | Compound | Potency | activity change, negative = inhibition [%]
24 | COC(=O)[C@@H]1C[C@]2(OC(=O)c3ccccc3)C=CC(=O)C[C@@H]2N1C(=O)OCc1ccccc1 | 12.6 µM (active) | –
25 | COc1ccc(CN(C(=O)c2oc3ccc(F)cc3c2C)C2CCS(=O)(=O)C2)cc1 (stereo unspecified) | 14.1 µM (active) | –
26 | O=C(NC1CCCCC1)C1CCN(c2nnnn2-c2ccccc2)CC1 | 14.1 µM (active) | –
27 | COc1ccc(C(=O)CSc2nnc(C3CCCCC3)n2N)c(OC)c1 | 3.16 µM (active) | –
28 | COc1cccc(/C=C/C(=O)c2ccc(NS(=O)(=O)c3ccc(C)cc3)cc2)c1 | 15.8 µM (active) | –
29 | CC(=O)Nc1sc(C)c(C)c1C(=O)OCC(=O)N(CC(C)C)C1CCS(=O)(=O)C1 (stereo unspecified) | 12.6 µM (active) | –
30 | COc1ccc(NC(=O)NC2CCCCCCC2)c(OC)c1 | 11.2 µM (active) | –
31 | COc1ccc(CNc2ncc(-c3ccc(Cl)cc3)n2C)c(OC)c1OC | 12.6 µM (active) | –
32 | COc1cccc(-c2ccc3ncnc(NCc4cccs4)c3c2)c1 | 5.01 µM (active) | –
33 | COc1ccc(C(=O)NC2CC2)cc1OC1CCN(C/C=C/c2ccccc2)CC1 | 2.24 µM (active) | –
34 | COc1cccc(COC(=O)C2CC(=O)N(Cc3ccco3)C2)c1OC (stereo unspecified) | – | -10.9
35 | Cc1ccc(Nc2cc(C)nc3ccc(C)cc23)cc1 | 10 µM (active) | –
36 | CC(C)(C)n1nnnc1C(c1ccc2ncccc2c1)N1CCSCC1 (stereo unspecified) | 11.2 µM (active) | –
37 | COc1ccccc1N1CCN(C(=O)c2noc(C(C)C)c2[N+](=O)[O-])CC1 | 8.91 µM (active) | –
38 | CCCc1cc(NCc2ccccn2)n2nc(C)c(-c3ccccc3)c2n1 | 3.55 µM (active) | –
39 | O=C(CSc1nnc2ccc(-c3cccnc3)nn12)Nc1cccc(F)c1 | 8.91 µM (active) | –
40 | O=C(CSc1c2c(nc3ccccc13)CCCC2)NCc1ccco1 | – | -8
41 | CC(C)C[C@H](NC(=O)c1nc[nH]c1C(=O)N(C)Cc1ccccc1)C(=O)OC(C)(C)C | 10 µM (active) | –
42 | COc1ccc(Cn2c(-c3ccc(Br)cc3)c[n+]3ccccc23)cc1 | 0.562 µM (active) | –
43 | O=C(CCl)Nc1cccc(S(=O)(=O)NC2=NCCC2)c1 | 0.794 µM (active) | –
44 | O=C(N/N=C/c1ccccn1)c1cc([N+](=O)[O-])cc([N+](=O)[O-])c1 | 3.16 µM (active) | –
45 | O=S(=O)(CC(CN1CCCCC1)N1CCCCC1)c1ccccc1 (stereo unspecified) | 7.94 µM (active) | –
46 | Cc1cccc(C(=O)Nc2ccccc2SCC2CSc3nc4ccccc4c(=O)n32)c1 (stereo unspecified) | 3.98 µM (active) | –
